The sample as a whole holds a higher share of hits than the screen did.
Shiga inhibitor: inhibitors of Shiga toxin in Vero cells; Vero cells, Shiga toxin protein synthesis inhibition reporter; 290,000 tested, 9.2% active; inhibition, % at 38.7 µM; in the data active = inhibition mostly above about 28%, no sharp cut-off; inactive = mostly below about 43%; note: 0% is about no effect
Vaccinia Venus: vaccinia inhibition (Venus reporter). Vaccinia virus Venus reporter expression, fluorescence. Potency, µM (series often up to 36.5 µM), for the others: at the highest dose activity change, negative = inhibition, usual class: inhibitors. 330,000 tested, 0.46% active. AID 720580; calls by dose curve; tested in A549 cells; note: potency is the fitted concentration of half-maximal effect; % is set by controls: 0 for no effect and ±100 for the full control effect; nearly all actives have a fitted effect of over 30% in size
CHX counter: counter-screen hit for Shiga toxin inhibitors, cycloheximide. AID 2314. 300,000 tested, 12% active. max response, %. cell reporter, cycloheximide protein synthesis inhibition counterscreen; in the data active = max response mostly above about 13%, no sharp cut-off; inactive = mostly below about 14%; note: read at 38.3 µM for the half of the compounds with a filed dose; 0% is about no effect
Lassa entry inh: blocks Lassa virus binding to or entry into cells. Lassa virus pseudotype entry inhibition, cell reporter. Potency, µM (doses to about 37.9 µM), inactives show top-dose activity change, negative = inhibition, actives largely listed as inhibitors. 300,000 tested, 1.2% active; calls by dose curve; tested in HEK293 cells; note: potency is the fitted concentration of half-maximal effect; % is set by controls: 0 for no effect and ±100 for the full control effect; nearly all actives have a fitted effect of over 50% in size
MARV entry inh: inhibitors of Marburg virus binding or cell entry; Marburg virus pseudotyped entry inhibition, cell reporter; Potency, µM (top dose mostly 37.8 µM), for inactives: at the highest dose activity change, negative = inhibition, hits mostly inhibitors; 300,000 tested, 1.8% active; AID 540276; calls by dose curve; tested in HEK293 cells; note: potency is the fitted concentration of half-maximal effect; % is set by controls: 0 for no effect and ±100 for the full control effect
Vaccinia mCherry: inhibitors of vaccinia virus infection (mCherry reporter signal) | Vaccinia virus mCherry reporter infection, fluorescence | Potency, µM (top dose mostly 36.5 µM), inactives show top-dose activity change, negative = inhibition, actives largely listed as inhibitors | 310,000 tested, 0.63% active | AID 720579; calls by dose curve; tested in A549 cells; note: potency is the fitted concentration of half-maximal effect; % is set by controls: 0 for no effect and ±100 for the full control effect; nearly all actives have a fitted effect of over 35% in size
* = called active by the depositor; i = inactive; ? = inconclusive; nt = no result shown; + = active, no number; [ ] = remark or other dose.

SMILES | Shiga inhibitor | Vaccinia Venus | CHX counter | Lassa entry inh | MARV entry inh | Vaccinia mCherry
CCOC(=O)N/N=C(C)/C=C/c1ccco1 | 31.4 | -4.8% | 20.6* | ? | ? | i
Cc1ccc2[nH]c(CN3CCC(CO)(CC4CCCCO4)CC3)c(C)c2c1 (stereo not given) | -1.6 | 7.2% | -3.4 | 5.01µM* | ? | ?
CCc1c(C)[nH]n(-c2nc(-c3ccccc3)cs2)c1=O | 0.8 | -8.0% | 10.3 | 1.7% | -20.6%[46.1 µM] | -18.4%
COc1ccc(C2CCCN2C(=S)Nc2ccc(C)cc2Cl)cc1OC (stereo not given) | 63.8* | 0.9% | 42.7 | -25.3%[46.1 µM] | ? | i
CCOC(=O)N/N=C(C)/C=C/c1ccccc1 | 16.0 | 0.0% | 27.6* | -0.9% | 19.0% | i
COc1cc2c(NC3CCN(C)CC3)nc(N3CCCN(C)CC3)nc2cc1OCCCCCC(N)=O | nt | -14.6% | nt | nt | nt | i
Cc1ccccc1NC(=O)c1ccc2c(c1)N(C)CCS2 | 31.6* | -4.4% | 27.6* | nt | nt | -16.2%
O=C(NCC1CCC2(CCN(Cc3cccc4ncccc34)CC2)O1)c1ccccc1 (stereo not given) | nt | -7.3% | nt | nt | nt | -2.8%
COc1ccc(/C=C/C(=O)c2ccc3c(c2)OCCO3)cc1[N+](=O)[O-] | 8.1 | nt | -0.7 | -6.1% | ? | nt
Cc1ccc(OCCSc2ncccn2)c(C)c1 | 96.0* | -16.0% | 49.2* | 10µM* | ? | i
CCCC[C@H]1CCCO[C@@](C(=O)NCc2ccccc2)(C(F)(F)F)C1 | 7.3 | nt | -2.5 | nt | nt | nt
CCn1cc(C(=O)NCCc2ccccc2)c(=O)c2cc(F)c(N3CCN(C)CC3)cc21 | 11.4 | -28.1% | 13.4* | 5.5% | -1.5% | ?
COCC1CCN(C(=O)C2CCC(=O)N(C3CCCC3)C2)CC1 (stereo not given) | 49.3 | nt | 14.8* | nt | nt | nt
CC(C)CC(=O)NCC1(N(C)C)CCCCC1 | nt | 4.9% | nt | 5.2%[46.1 µM] | -25.6%[46.1 µM] | -20.2%
O=C(Nc1cccc(Cl)c1Cl)c1cc(S(=O)(=O)N2CCCCC2)ccc1F | nt | -14.3% | nt | -0.6%[46.1 µM] | nt | -12.4%
CCN=C1S/C(=C\c2sccc2C)C(=O)N1CC | 31.1* | -3.3% | 19.4* | 17.1% | 15.9%[46.1 µM] | -9.7%
Cc1nc2ccc(S(=O)(=O)Nc3cccc(-c4nc5cccnc5s4)c3C)cc2s1 | -12.6 | -14.3% | -2.2 | -12.7% | ? | -0.3%
O=C(NCCOc1ccccc1Cl)c1cc(F)c(F)cc1Cl | 73.5* | -5.0% | 52.8* | 1.2% | ? | -13.5%
COc1cc(C(Nc2ccccn2)c2ccc3ccc(C)nc3c2O)cc(OC)c1O (stereo not given) | -10.0 | ? | -1.6 | ? | ? | 12.6µM*
COc1cc(OC)cc(C2=NC3(CCC(C)CC3)NC2=S)c1 (stereo not given) | 52.6 | -9.9% | -3.8 | -26.9%[46.1 µM] | ? | -15.1%
N/C(=N\OC(=O)/C=C/c1ccccc1)c1ccccc1 | 91.7* | -3.5% | 34.9* | ? | -4.6% | -10.3%
Cc1cc(C)n2c(Br)c(CSc3nc4ccccc4o3)nc2n1 | 39.8 | nt | 40.9* | -3.8% | 20.5% | nt
O=c1cc(N=Nc2ccc(Cl)cc2)[nH]c(=O)[nH]1 | -10.6 | -16.1% | -1.5 | ? | 5.3%[46.1 µM] | -2.4%
CC1Oc2ccccc2N(CC(=O)Nc2ccc3c(c2)OCCO3)C1=O (stereo not given) | 89.6 | nt | 44.3* | 24.6% | 11.9% | nt
O=C1CC(c2cc(-c3ccccc3)no2)C1 | 41.9* | -6.3% | 38.9* | nt | nt | i
SMILES | Shiga inhibitor | Vaccinia Venus | CHX counter | Lassa entry inh | MARV entry inh | Vaccinia mCherry
CCOc1cc(CNCCCN2CCOCC2)ccc1OCC(=O)Nc1cccc2ccccc12 | -11.7 | nt | 2.5 | 14.6µM* | ? | nt
COc1ccc(OCCSc2nnc(CC(=O)Nc3cccc(Cl)c3Cl)n2C)cc1 | 35.7 | -18.1% | 23.5* | 44.6%[14.3 µM] | ? | -26.8%
CCOCCCN(C(=O)Cn1nnc(-c2ccc(C)o2)n1)C(C(=O)NCC1CCCO1)c1ccc(F)cc1 (stereo not given) | -5.7 | 5.6% | 1.0 | -27.4% | -24.0%[46.1 µM] | i
COc1ccc(Nc2nc(N)nc(CSc3nccn3C)n2)cc1 | 73.2* | nt | 35.9* | nt | nt | nt
Cc1cc(C)n(C(=O)Cn2nc([N+](=O)[O-])cc2C)n1 | 6.9 | 14.0% | -6.4 | -1.4% | -2.4%[46.1 µM] | 5.4%
C=CCNc1ncnc2ccccc12 | -17.4 | -16.2% | 4.0 | 0.9% | -5.4% | i
CN(C)c1ccc(CNC(=O)c2cnc3sc(N4CCCC4)nn3c2=O)cc1 | nt | -9.4% | nt | -1.0%[46.1 µM] | nt | -13.5%
O=C1c2ccccc2-c2nc3ccccc3cc21 | 69.4* | -7.8% | 34.4* | ? | ? | 3.7%
CCCS(=O)(=O)NCCc1csc(-c2ccc(OC)c(OC)c2)n1 | -7.3 | -16.0% | -2.6 | ? | 1.8%[46.1 µM] | -15.0%
CC(C)(C)C(=O)Nc1ccc(Cl)c(-c2nc3ccccc3[nH]2)c1 | nt | -12.4% | nt | 4.0%[46.1 µM] | -1.2%[46.1 µM] | 22.3%
Cc1cc(NC(=O)CN(C)S(=O)(=O)c2ccc3c(c2)CCC(=O)N3)ccc1Br | nt | -27.2% | nt | -27.5%[46.1 µM] | ? | -3.3%
CCCn1nnnc1COc1ccc(C(N)=O)cc1 | -5.9 | nt | -4.9 | nt | nt | nt
N/C(=N\OC(=O)c1ccc2ccccc2c1)c1ccc(Br)cc1 | 18.6 | -1.3% | 6.1 | 9.9% | ? | -9.6%
O=C(NNS(=O)(=O)c1ccc(F)cc1)c1ccc2c(c1)OCO2 | 9.8 | nt | -1.4 | nt | nt | nt
COc1cc(NC(=O)c2cccs2)cc(OC)c1 | + | -2.0% | 14.9* | -1.4% | 15.6% | nt
Nc1nc2ccccc2n1C(=O)c1ccc(F)cc1 | 48.6 | -11.7% | 16.3* | 7.08µM* | ? | i
CCOC(=O)c1[nH]c(C)c(CCC(=O)N2CCN(c3cc(Cl)ccc3C)CC2)c1C | nt | -21.7% | nt | -25.5%[46.1 µM] | nt | -14.0%
Cc1ccsc1C(=O)NNC(=O)C1CCCCC1C(=O)O (stereo not given) | 65.5* | -14.2% | 30.9* | ? | 9.3%[46.1 µM] | -18.1%
O=C(Oc1ccc(-c2ccccc2)cc1)N1CCCCC1 | 64.9* | -26.7% | 35.4* | -25.5% | ? | nt
O=C(Nc1cccn(Cc2c(Cl)cccc2Cl)c1=O)c1c(Cl)cccc1Cl | -20.5 | nt | -3.6 | ? | ? | nt
O=C(NCCC1=CCCCC1)c1cccc(S(=O)(=O)N2CCCCC2)c1 | nt | -0.9% | nt | ? | -19.4% | -17.6%
O=C(Nc1cccc([N+](=O)[O-])c1)C1C2CCCCC21 (stereo not given) | 16.3 | nt | 2.6 | nt | nt | nt
NC(c1ccccc1)c1csc(Nc2ccccn2)n1 (stereo not given) | nt | -17.1% | nt | nt | nt | -25.8%
CSc1ccc(-c2sc(Nc3cccc4ccccc34)n[n+]2-c2ccccc2)cc1 | 17.0* | -25.5% | 21.6* | nt | nt | ?
COc1ccc(-c2ccnc(-n3ncc(C(=O)NC(C)(C)CO)c3C3CC3)n2)cc1F | nt | -9.2% | nt | nt | nt | -14.8%
CC(C)CCNC(=O)c1ccc2c(c1)NC(=O)C(CS(=O)(=O)Cc1cccc(Br)c1)N2 (stereo not given) | nt | 21.0% | nt | 10.0%[46.1 µM] | nt | i
CNC(=O)c1ccc(-c2ccccc2)s1 | 69.2* | -12.5% | 34.1* | ? | ? | nt
CNC(=O)c1c(NC(=O)CCS(=O)(=O)c2ccc(C)cc2)sc(C)c1C | nt | -3.7% | nt | 12.0% | 23.8%[46.1 µM] | -8.5%
O=C(Nc1ccc2c(c1)Cc1ccccc1-2)c1ccc(Br)o1 | 35.0* | -12.3% | 34.2* | ? | 3.6% | nt

Compound activity: PubChem, National Center for Advancing Translational Sciences (NCATS)
